Screen size: about 310,000 compounds; about 3,400 (1.1%) were called active. This is one part of a sample in which actives are shown more often than they occur. Values without a mark were called inactive.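 How the source made its calls: active means fluorescence ratio B-score at most minus 3 library SDs, with starting brightness B-score within 2 library SDs (cut at about -5.5 in these data); inactive means the rest, inconclusive results apart.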
Molecular target: Potassium voltage-gated channel subfamily KQT member 2 (Rattus norvegicus) (UniProt O88943)
Sequence (O88943 whole entry, looked up): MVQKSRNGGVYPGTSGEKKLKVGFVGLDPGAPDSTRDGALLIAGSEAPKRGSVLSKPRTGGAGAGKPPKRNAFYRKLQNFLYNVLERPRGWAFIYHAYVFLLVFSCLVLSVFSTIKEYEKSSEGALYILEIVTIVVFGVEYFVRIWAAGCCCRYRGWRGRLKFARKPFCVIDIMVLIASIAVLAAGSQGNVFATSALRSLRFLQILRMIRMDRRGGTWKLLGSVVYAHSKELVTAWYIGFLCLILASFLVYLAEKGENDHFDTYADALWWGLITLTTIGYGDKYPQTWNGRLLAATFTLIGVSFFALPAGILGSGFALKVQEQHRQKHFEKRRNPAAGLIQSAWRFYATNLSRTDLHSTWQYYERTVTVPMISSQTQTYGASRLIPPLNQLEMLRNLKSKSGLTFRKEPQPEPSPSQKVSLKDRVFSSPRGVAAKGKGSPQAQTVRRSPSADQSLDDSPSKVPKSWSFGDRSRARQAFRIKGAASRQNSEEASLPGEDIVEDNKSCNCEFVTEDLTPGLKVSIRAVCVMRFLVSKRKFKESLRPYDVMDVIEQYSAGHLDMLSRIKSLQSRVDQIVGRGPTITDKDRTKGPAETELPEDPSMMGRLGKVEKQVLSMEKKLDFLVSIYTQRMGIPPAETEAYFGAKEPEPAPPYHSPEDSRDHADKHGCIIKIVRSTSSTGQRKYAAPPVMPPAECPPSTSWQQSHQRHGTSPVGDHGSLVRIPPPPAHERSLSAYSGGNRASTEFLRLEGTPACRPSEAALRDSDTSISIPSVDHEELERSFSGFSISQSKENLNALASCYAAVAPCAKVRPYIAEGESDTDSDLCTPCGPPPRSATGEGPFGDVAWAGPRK
Experiment: rat KCNQ2 potassium channel inhibitors, primary screen, cell-based, CHO-K1, FluxOR thallium flux, B-score (AID 2156)
Settings: 20 min, at 10 µM; stronger effect = lower value

| SMILES | B-score |
| --- | --- |
| CC(Oc1ccc(Br)cc1)C(=O)NCC(c1ccco1)N1CCCCC1 (configuration not stated) | -2.11 |
| COc1ccc(CCNC(=O)C(=O)NCC2CCCN2S(=O)(=O)c2cccs2)cc1OC (configuration not stated) | inactive |
| CCc1noc(C)c1C(=O)N1CCCSC1=Nc1ccccc1OC | inactive |
| O=C(CN1CCC(O)(c2ccccc2)CC1)Nc1ccc2c(c1)OCCO2 | inactive |
| CCN1C(=O)[C@@H]2[C@@H](c3ccc(-c4ccc(OC)cc4)c(OC)c3)N3CCC[C@@]3(C(=O)OC)[C@@H]2C1=O | inactive |
| Cc1ccc(CNC(=O)CN2CCN(Cc3ccc(Cl)cc3)C2=O)cc1 | -0.18 |
| CCCOc1ccc(C2c3c(oc4cc(C)c(C)cc4c3=O)C(=O)N2CCCN2CCOCC2)cc1 (configuration not stated) | -0.39 |
| O=C(Cc1ccc(S(=O)(=O)N2CCOCC2)s1)N1CCN(c2ccc(C(F)(F)F)cc2[N+](=O)[O-])CC1 | inactive |
| Cc1ccc(C(C)C)cc1OCCN1CCCC1 | inactive |
| COC(OC)c1ccnc(SCc2ccccc2Cl)n1 | -0.02 |
| Cc1nc2ccccc2c(-c2ccccc2)c1C(=O)c1ccccc1 | -9.15 (active) |
| CC(C)NC(=O)c1ccc(Cl)cc1Cl | inactive |
| CCN(C(=O)CSc1nnnn1-c1ccccc1OC)C1CCS(=O)(=O)C1 (configuration not stated) | -0.06 |
| O=C(NCc1ccccc1)C(c1ccco1)N(C(=O)c1csnn1)c1ccccc1F (configuration not stated) | -6.27 (active) |
| Cc1ccccc1C(=O)Nc1ccccc1NC(=O)c1ccccc1C | inactive |
| CCN(CC(=O)Nc1ccc(NC(C)=O)cc1)C(=O)C1CC(=O)N(Cc2ccc(C)cc2)C1 (configuration not stated) | -0.36 |
| CC(=O)N1CCN(C(=O)c2cc(-c3ccc(Cl)s3)nc3ccccc23)CC1 | inactive |
| Cc1ccc2nc(COc3ccc(N(C)S(=O)(=O)c4ccccc4)cc3)cc(=O)n2c1 | inactive |
| Cc1onc(-c2ccccc2Cl)c1C(=O)OCC(=O)c1ccccc1 | -1.85 |
| O=C(COC(=O)c1cccc(Cl)c1)Nc1ccc2[nH]c(=O)[nH]c2c1 | inactive |
| Cc1ccc(C(=O)NC2CCCC(C)C2C)cc1S(=O)(=O)N1CCCCC1 (configuration not stated) | -3.09 |
| CCOC(=O)C1=C(NC(=S)NC(=O)c2ccccc2)c2ccccc2CC1(C)C | -1.51 |
| COc1ccccc1NC(=O)CSc1nnc(-c2ccoc2C)n1CCc1ccccc1 | -8.21 (active) |
| O=C(O)c1ccccc1C(=O)Nc1ccccc1[N+](=O)[O-] | -1 |
| CC(=O)n1cc([C@@H]2C=C(C(=O)N3CCN(Cc4ccc5c(c4)OCO5)CC3)O[C@H](OCc3ccc(CO)cc3)C2)c2ccccc21 | -6.49 (active) |

| SMILES | B-score |
| --- | --- |
| CCN(CC)S(=O)(=O)c1ccc(N2CCOCC2)c(NC(=O)C2COc3ccccc3O2)c1 (configuration not stated) | -6.56 (active) |
| CC(C)c1ccccc1OCC(O)CN(CC(O)COc1cccc2ccccc12)C(C)C (configuration not stated) | -6.3 (active) |
| CCN(CC)S(=O)(=O)c1ccc(N2CCOCC2)c(NC(=O)C2CSC3(C)CCC(=O)N23)c1 (configuration not stated) | inactive |
| Cc1cc2oc(=O)cc(CN3CCN(Cc4ccccc4)CC3)c2cc1C | inactive |
| COc1ccc(-c2cnc(SCCNC(=O)c3ccc4c(c3)OCO4)[nH]2)cc1 | inactive |
| O=C1[C@H]2[C@@H](c3ccc(F)cc3)N3C(=O)N(c4ccc(C(F)(F)F)cc4)C(=O)[C@@]3(Cc3ccccc3)[C@H]2C(=O)N1C1CCCCC1 | -0.02 |
| COc1ccc(OCCCC(=O)OC(C)C(=O)Nc2ccccc2[N+](=O)[O-])cc1 (configuration not stated) | -0.14 |
| O=C(Nc1ccccc1Cl)/C(Cl)=C(\Cl)S(=O)c1ccccc1 (configuration not stated) | -9.85 (active) |
| Cc1cc2oc3ccc(NCCC4CCCN4C)cc3c(=O)c2cc1C (configuration not stated) | -6.02 (active) |
| CSc1ccccc1NC(=O)C(C)N1C(=O)c2ccccc2S1(=O)=O (configuration not stated) | inactive |
| COc1ccc(NS(=O)(=O)c2ccc(C)c(C(=O)NNC(=O)c3csc(N4CCOCC4)n3)c2)cc1 | -0.78 |
| CC1CCC(NC(=O)C2c3ccccc3C(=O)N2Cc2ccc3c(c2)OCO3)CC1 (configuration not stated) | -6.13 (active) |
| COc1ccccc1-c1nc(SC)n[nH]1 | -0.1 |
| O=C(CCN1C(=O)C2CCCCC2C1=O)Nc1ccc(OC(F)F)cc1 (configuration not stated) | -1.21 |
| CCN(C(=O)COC(=O)c1sccc1C)c1c(N)n(Cc2ccccc2)c(=O)[nH]c1=O | inactive |
| COc1ccc(C)cc1NC(=O)C(Sc1ccccc1)c1ccccc1 (configuration not stated) | -2.05 |
| Clc1ccccc1CSc1nnc(-c2ccco2)c(-c2ccco2)n1 | -9.12 (active) |
| O=S(=O)(Nc1ccc(-c2ccc(N3CCOCC3)nn2)cc1)c1cc(Cl)ccc1Cl | -0.08 |
| COc1ccc(Cl)cc1NC(=O)c1cccc(N2C(=O)C3CC=CCC3C2=O)c1 (configuration not stated) | -0.4 |
| O=C(CN1CCCCCC1)N1c2ccccc2Sc2ccc(C(F)(F)F)cc21 | -3.82 |
| CC(=O)n1cc([C@H]2C=C(C(=O)N3CCOCC3)O[C@@H](OCc3ccc(CO)cc3)C2)c2ccccc21 | -4.18 |
| O=C1N[C@@H](Cc2ccccc2)C(=O)N2[C@H]1C[C@]1(Br)c3ccccc3N(S(=O)(=O)c3ccccc3)[C@H]21 | inactive |
| FC(F)(F)c1ccc2c3n(nc2c1)CCN=C3c1ccc(Cl)cc1 | inactive |
| CCOc1ccc(S(=O)(=O)Nc2ccc(C(=O)NCCCN3CCCC3=O)cc2)cc1 | inactive |
| Cc1ccc(N2CC(C(=O)N3CCC4(CC3)CC(=O)c3ccccc3O4)CC2=O)cc1C (configuration not stated) | inactive |

| SMILES | B-score |
| --- | --- |
| O=C(Nc1cccc(F)c1)[C@@H]1CCCN1 | -0.48 |
| Cc1cc(C)c2[nH]c(=O)c(C(c3nnnn3Cc3ccc4c(c3)OCO4)N3CCCC3)cc2c1 (configuration not stated) | -6.38 (active) |
| COc1cc(C(=O)NCC(=O)NCCSc2ccc(Br)cc2)cc(OC)c1OC | inactive |
| COc1ccc(OC)c(/C(C)=N\NC(=O)c2cc3cc(Cl)ccc3n2C)c1 | -8.07 (active) |
| Cc1ccc(N=C2SCCCN2C(=O)c2cccc(N3C(=O)CCC3=O)c2)cc1Cl | inactive |
| OCCCNc1nc(-c2ccccc2)c2cc(Cl)ccc2n1 | inactive |
| O=C(CCCN1C(=O)/C(=C/c2ccco2)SC1=S)Nc1ccccc1 | -0.39 |
| COc1ccc(CCNc2nc(-c3cccc(NC(C)=O)c3)cs2)cc1OC | -0.02 |
| Nc1c(-c2ccccc2)nnn1Cc1ccccc1 | inactive |
| O=C(Nc1ccccc1)N1CCN(C(=O)Nc2ccccc2)CC1 | inactive |
| C=CCOc1ccc(/C=C/C(=O)OCC(=O)NC(C)c2ccc(F)cc2)cc1 (configuration not stated) | inactive |
| CCN(CC(=O)Nc1cc(Cl)ccc1C)C(=O)CN1C(=O)NC2(CCCC2)C1=O | -0.62 |
| CN1CCN(C2Cc3ccc(Cl)cc3Sc3ccc(F)cc32)CC1 (configuration not stated) | -4.84 |
| Cc1ccc(S(=O)(=O)N2CCOCC2)cc1C(=O)NCc1ccc(F)cc1 | inactive |
| COc1cc(/C=C/C(=O)N2CCc3ccccc3C2)cc(OC)c1OC | inactive |
| Cc1cc(NC(=O)CSc2nc3cc(Cl)ccc3c(=O)n2Cc2ccco2)no1 | inactive |
| C#CCNC(=O)[C@H](Cc1ccc(C(=O)c2ccccc2)cc1)NC(=O)OC(C)(C)C | inactive |
| Cc1ccc(NC(=O)CSc2nnc(COc3ccccc3C)o2)cc1 | inactive |
| Cc1ccc(-c2nn(-c3ccc(F)cc3)cc2C(=O)NCC(c2cccs2)N2CCOCC2)cc1 (configuration not stated) | -1.75 |
| Cc1cccc(N2CCN(C(c3ccccc3)c3nnnn3CC3CCCO3)CC2)c1C (configuration not stated) | -1.18 |
| Cc1ccc2c(c1)N(CC(=O)N(Cc1ccccn1)Cc1ccco1)C(=O)C(C(C)C)O2 (configuration not stated) | -7.54 (active) |
| CCOc1ccc(N(CC(=O)NCC2CCCO2)S(=O)(=O)c2ccc(C)cc2)cc1 (configuration not stated) | -0.74 |
| O=[N+]([O-])c1cc(Cl)cc(/C=N/NC(=S)Nc2cc(S(=O)(=O)N3CCOCC3)ccc2Cl)c1O | -8.14 (active) |
| COc1ccc(CNC(=O)CNC(=O)c2sc3ccccc3c2Cl)cc1OC | inactive |
| CCOC(=O)C1CCN(C(c2cc3cc(C)cc(C)c3[nH]c2=O)c2nnnn2C2CCCCC2)CC1 (configuration not stated) | -1.94 |

| SMILES | B-score |
| --- | --- |
| O=C(c1cccc([N+](=O)[O-])c1)N1CCN(Cc2ccccc2)CC1 | inactive |
| Cc1cccc(N(Cc2ccccc2)C(=O)c2cc(S(=O)(=O)N3CCOCC3)ccc2F)c1 | inactive |
| Cn1cccc1C(=O)NNC(=O)COc1ccc(Br)cc1 | -0.05 |
| CCOc1ccc(NC(=O)N(CCC(C)C)C(C)c2ccco2)cc1 (configuration not stated) | -2.46 |
| CCOC(=O)C1=C(C)Nc2sc(C(=O)c3ccc(Br)cc3)c(N)c2C1c1ccc(C(=O)OC)cc1 (configuration not stated) | -6.56 (active) |
| CC(=O)CC(CC(=O)NC1CCCCC1)c1ccccc1 (configuration not stated) | inactive |
| COCCN(C(=O)COC(=O)Cc1cccc(OC)c1)c1c(N)n(Cc2ccccc2)c(=O)[nH]c1=O | inactive |
| Cc1c(CN2CC[C@@H](N3CCN(c4ccccn4)CC3)[C@H](O)C2)[nH]c2ccc(F)cc12 | -0.01 |
| CCc1nc(SCC(=O)NNC(=O)c2ccc(C)cc2)c2ccccc2n1 | -1.77 |
| Cc1cc(OCCCN2CCN(Cc3ccccc3)CC2)ccc1[N+](=O)[O-] | inactive |
| COc1ccc(COC(=O)NC(C(=O)O)c2ccccc2)cc1 (configuration not stated) | inactive |
| Cc1cc(C(=O)Nc2ccccc2N2CCOCC2)c2ccccc2n1 | -6.19 (active) |
| COC(=O)C1=C(C)N(C(C)c2ccccc2)C(=O)/C1=C\c1ccco1 (configuration not stated) | -8.53 (active) |
| CN1C(C(=O)NCC2CC2)CC2Cn3c(nc4ccccc43)C21 (configuration not stated) | inactive |
| CC1(c2nnc(Cc3ccccc3)o2)CC(c2ccccc2F)=NO1 (configuration not stated) | inactive |
| O=C(C1=C[C@H](c2ccc(C(F)(F)F)cc2)C[C@H](OCc2ccc(CO)cc2)O1)N1CCN(Cc2ccccc2)CC1 | -2.67 |
| NC(=O)c1ccsc1NC(=O)COC(=O)Cc1n[nH]c(=O)c2ccccc12 | -1.74 |
| CCCCCCCCCCCCN1C(=O)CSC1c1cccnc1 (configuration not stated) | -6.52 (active) |
| CCCCn1c(N)c(N(CCOC)C(=O)CSCC(=O)Nc2cccc(C)c2)c(=O)[nH]c1=O | inactive |
| Cc1ccc(S(=O)(=O)NNC(=S)NC(C)(C)C)cc1 | -0.78 |
| Cc1ccccc1C(=O)Nc1ccccc1Sc1ccccc1 | -8.36 (active) |
| CN1/C(=c2/s/c(=C3/C(=O)N(c4ccccc4)NC3=Nc3ccccc3)n(C)c2=O)C(C)(C)c2ccccc21 | -7.74 (active) |
